Assay results taken from the supplement of paper PMC11172423.
A number with no mark means an inactive call.

Experiments:
[1] = system: Falciformispora senegalensis CBS197.79; test: growth relative to untreated control; higher = less inhibition, active = 20 or less
Procedure, shortened: (§1)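 Viability readout used either MTS (2 h, 490 nm) or resazurin (600 nm). Before this, hyphal fragments of M. mycetomatis MM55 or F. senegalensis CBS197.79 in colourless RPMI 1640 with L-glutamine and MOPS (68–72% transmission at 660 nm) had been exposed in 96-well plates to compound at 100 or 25 µM for 7 days at 37 °C. Growth denotes metabolic activity relative to the untreated growth control, with a medium-plus-dye blank subtracted from both.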

[2] = system: Madurella mycetomatis MM55; test: as above
Procedure, shortened: as §1

Row | Structure (SMILES) | growth ([1]; 25 µM) | growth ([1]; 100 µM) | growth ([2]; 25 µM) | growth ([2]; 100 µM)
1 | Cc1ccc(-c2cc(C(F)(F)F)nn2-c2ccc(S(N)(=O)=O)cc2)cc1 | 102% | 9.81% (active) | 98% | 6.13% (active)
2 | C/C=C/C[C@@H](C)[C@@H](O)[C@H]1C(=O)N[C@@H](CC)C(=O)N(C)CC(=O)N(C)[C@@H](CC(C)C)C(=O)N[C@@H](C(C)C)C(=O)N(C)[C@@H](CC(C)C)C(=O)N[C@@H](C)C(=O)N[C@H](C)C(=O)N(C)[C@H](CC(C)C)C(=O)N(C)[C@@H](CC(C)C)C(=O)N(C)[C@@H](C(C)C)C(=O)N1C | 113% | 94.5% | 79% | 68.9%
3 | FC(F)(F)CNc1ncc2nc(Nc3cc(Cl)cc(Cl)c3)n(C3CCNCC3)c2n1 | 104% | 107% | 70.4% | 4.54% (active)
4 | CCN1CCN(C2CCN(C(=O)COc3ccc(-c4ccccc4F)cc3)CC2)CC1 | 99.8% | 6% (active) | 105% | 41.1%
5 | N#Cc1ccc(-c2n[nH]c3ccc(-c4n[nH]c(CC(F)(F)F)n4)cc23)cc1 | 94% | 98.3% | 109% | 114%
6 | CC(Nc1ccc2c(c1)OCCCO2)C(=O)Nc1cc(C(F)(F)F)ccc1N1CCOCC1 (centres undefined) | 87.5% | 86.1% | 97.8% | 125%
7 | C=CC(C)(C)C1=C(O)C(=O)c2ccccc2C1=O | 103% | 101% | 98.8% | 164%
8 | CCN1CCN(Cc2ccc(Nc3ncc(F)c(-c4cc(F)c5nc(C)n(C(C)C)c5c4)n3)nc2)CC1 | 101% | 105% | 80.5% | 85.2%
9 | Cc1ccc(-c2ccc(C3(CN)CCOCC3)cc2)cn1 | 59% | 25.4% | 41.4% | 6.97% (active)
10 | CC[C@H](C)[C@H]1O[C@]2(C=C[C@@H]1C)C[C@@H]1C[C@@H](C/C=C(\C)[C@@H](O[C@H]3C[C@H](OC)[C@@H](O[C@H]4C[C@H](OC)[C@H](NC(C)=O)[C@H](C)O4)[C@H](C)O3)[C@@H](C)/C=C/C=C3\CO[C@@H]4[C@H](O)C(C)=C[C@@H](C(=O)O1)[C@]34O)O2 | 101% | 91.4% | 74.9% | 116%
11 | CO[C@H]1C[C@H](O[C@@H]2/C(C)=C/C[C@@H]3C[C@@H](C[C@]4(CC[C@H](C)[C@@H](C5CCCCC5)O4)O3)OC(=O)[C@@H]3C=C(C)/C(=N/O)[C@H]4OC/C(=C\C=C\[C@@H]2C)[C@]43O)O[C@@H](C)[C@@H]1O | 97.5% | 89.3% | 88.8% | 111%
12 | CN(C)CCn1cnc2sc3c(c2c1=O)CCC(NCc1cccc(Cl)c1)C3 (centres undefined) | 94.3% | 21% | 36.1% | 5.28% (active)
13 | CC(=O)Oc1ccccc1C(=O)Nc1ncc([N+](=O)[O-])s1 | 97.4% | 104% | 87.7% | 95.6%
14 | NS(=O)(=O)OC[C@@H]1C[C@@H](n2ccc3c(N[C@H]4CCc5ccccc54)ncnc32)C[C@@H]1O | 112% | 101% | 85% | 99.5%
15 | OB(O)O | 90.6% | 104% | 98.7% | 163%
16 | O=C(NCc1ccco1)c1ccc2[nH]c(COc3ccc(C45CC6CC(CC(C6)C4)C5)cc3)nc2c1 | 97.5% | 84.5% | 87.5% | 168%

Row | Structure (SMILES) | growth ([1]; 25 µM) | growth ([1]; 100 µM) | growth ([2]; 25 µM) | growth ([2]; 100 µM)
17 | NC(=O)c1cccc(CN2Cc3ccccc3OC3(CCN(Cc4c[nH]c5cnccc45)CC3)C2)c1 | 85% | 96.6% | 54.2% | 71.2%
18 | CC(C)NCc1cccc(-c2ccc(NC(=O)c3cccc(C#N)c3)cc2)c1 | 86.2% | 27.9% | 87.5% | 5.95% (active)
19 | CC(C)(C)Nc1ncc2nc(Nc3cccc(C(F)(F)F)c3)n(CC3CCNC3)c2n1 (centres undefined) | 94.5% | 91.5% | 114% | 3.65% (active)
20 | Cc1c(O)cccc1C(=O)N[C@@H](CSc1ccccc1)[C@H](O)CN1C[C@H]2CCCC[C@H]2C[C@H]1C(=O)NC(C)(C)C | 107% | 105% | 83.9% | 88.2%
21 | O=C(Nc1ccc([N+](=O)[O-])cc1Cl)c1cc(Cl)ccc1O | 0% (active) | 0% (active) | 4.63% (active) | 4.72% (active)
22 | Cc1cc(C)c(Nc2ccnc(Nc3ccc(C#N)cc3)n2)c(C)c1 | 103% | 99.4% | 92.4% | 86.6%
23 | CC[C@H](C)[C@@H]1NC(=O)c2csc(n2)[C@H]([C@@H](C)CC)NC(=O)c2csc(n2)CNC(=O)c2nc1oc2C | 83.8% | 100% | 64.4% | 44.8%
24 | N#Cc1c(N)nc(NC2CC2)nc1N | 99.7% | 92.9% | 91.3% | 95.4%
25 | COc1cccc(-c2ccc(NC(=O)C3=C(C(=O)O)CCC3)c(F)c2)c1 | 109% | 105% | 76.1% | 91.5%
26 | Oc1ccccc1CCNC1CCc2ccc(F)cc21 (centres undefined) | 107% | 115% | 32.8% | 34%
27 | CC(C)Oc1cccc(-c2ccc3nc(Nc4ncccc4N(C)C)cn3c2)n1 | 88.2% | 93.4% | 124% | 84.6%
28 | C=CC[C@@H]1/C=C(\C)C[C@H](C)C[C@H](OC)[C@H]2O[C@@](O)(C(=O)C(=O)N3CCCC[C@H]3C(=O)O[C@H](/C(C)=C/[C@@H]3CC[C@@H](O)[C@@H](OC)C3)[C@H](C)[C@@H](O)CC1=O)[C@H](C)C[C@@H]2OC | 103% | 105% | 84.5% | 48.1%
29 | CC(C)(C)[S@@](=O)N1Cc2cc(C(=O)NCCc3ccncc3)nc(-c3cccc(-c4ccccc4)c3)c2[C@H]1CCO | 82.6% | 102% | 67.6% | 52.9%
30 | O=C(NC(CCO)C1CCCCC1)c1cc2ccc(C(F)(F)F)cc2[nH]1 (centres undefined) | 79.2% | 100% | 101% | 85.3%
31 | CO/C=C(/C(=O)OC)c1ccccc1COc1c(C)c(-c2ccc(C)cc2C)nn1C | 46.5% | 15% (active) | 6.33% (active) | 10.3% (active)
